Measured values from PubChem BioAssay (NCATS).
Results filed as inconclusive are left out. Activity calls are given as the source filed them. Calls follow the shape of the dose curve; as a rule, active = well fitted curve in the direction sought with a large enough effect; inconclusive = small, poorly fitted or top-dose-only effect, or another doubt; inactive = no such curve, though single readings can be large; an effect the other way counts as inactive or inconclusive.

Tests used:
[1] = Cell Viability - LYMP2-023 (AID 975);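 also: cellular ATP measured by luciferase luminescence as viability proxy; series mostly up to about 92 µM; cells exposed to compound for 24 hours at 37 °C; nearly all actives have a fitted effect of over 55% in size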
Procedure, shortened: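 Concentration-dependent drop in intracellular ATP measures acute cytotoxicity in a human lymphoblastoid line treated for 24 hours in complete culture medium. AC50 values are taken from Hill-equation fits of qHTS data.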

[2] = Cell Viability - LYMP2-025 (AID 976);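 also: series mostly up to about 92 µM; cells exposed to compound for 24 h at 37 °C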
Procedure, shortened: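 In qHTS format, LYMP2-025 lymphoblastoid cells in complete culture medium received compound for 24 hr; ATP-based CellTiter-Glo signal gave viability, with AC50 derived by Hill equation.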

[3] = Cell Viability - LYMP2-002 (AID 977);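 also: series mostly up to about 92 µM; compound exposure lasted 24 h at 37 °C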
Procedure, shortened: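 Cytotoxicity is scored as concentration-dependent loss of cellular ATP in a human lymphoblastoid line after 24 hr compound treatment at 37 C. AC50 is obtained by modelling concentration-response data with the Hill equation.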

[4] = Cell Viability - LYMP2-006 (AID 978);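 also: series mostly up to about 92 µM; cells exposed to compound for 24 hours; nearly all actives have a fitted effect of over 60% in size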
Procedure, shortened: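 Cells are seeded at 2500 per well and rested 5 hr at 37 C. Compounds are added across a concentration series for 24 hr at 37 C, after which ATP is quantified by luciferase luminescence.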

[5] = Cell Viability - LYMP2-007 (AID 979);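 also: cells exposed to compound for 24 h before reading; nearly all actives have a fitted effect of over 60% in size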
Procedure, shortened: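 Acute toxicity is scored as a concentration-dependent fall in intracellular ATP in human lymphoblastoid cells treated 24 hr at 37 C, measured by luciferase luminescence; Hill-equation modelling yields AC50.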

[6] = Cell Viability - LYMP2-008 (AID 980);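 also: cells exposed to compound for 24 h at 37 °C; nearly all actives have a fitted effect of over 60% in size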
Procedure, shortened: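 Acute cytotoxicity is scored as concentration-dependent loss of cellular ATP in a human lymphoblastoid line after 24 hr treatment at 37 C. ATP is quantified by luciferase luminescence.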

[7] = Cell Viability - LYMP2-010 (AID 981);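 also: cells exposed to compound for 24 hours at 37 °C; nearly all actives have a fitted effect of over 55% in size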
Procedure, shortened: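 Acute toxicity is scored as a concentration-dependent loss of cellular ATP in human lymphoblastoid cells after 24 hr compound exposure in complete medium. Tetraoctylammonium bromide is the positive control.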

[8] = Cell Viability - LYMP2-012 (AID 982);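 also: cellular ATP by luciferase luminescence where a drop means cytotoxicity; cells exposed to compound for one day before reading; nearly all actives have a fitted effect of over 55% in size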
[9] = Cell Viability - LYMP2-014 (AID 983);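 also: series mostly up to about 92 µM; cells exposed to compound for 24 h at 37 °C; nearly all actives have a fitted effect of over 50% in size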
Procedure, shortened: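 Decrease in intracellular ATP after 24 hr treatment at 37 C, measured by luciferase luminescence, indicated cytotoxicity. Concentration-response data were fitted with the standard Hill equation to give AC50.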

[10] = Cell Viability - LYMP2-016 (AID 984);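 also: cells exposed to compound for 24 hours at 37 °C; nearly all actives have a fitted effect of over 55% in size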
Procedure, shortened: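 Cells were seeded at 2500 per well and rested 5 hr before a 24 hr compound exposure at 37 C. Viability was then gauged as cellular ATP by luciferase luminescence, with AC50 values fitted to the Hill equation.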

[11] = Cell Viability - LYMP2-018 (AID 985); also: nearly all actives have a fitted effect of over 50% in size
Procedure, shortened: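 Acute cytotoxicity is scored as a concentration-dependent drop in intracellular ATP after 24 hr exposure of the lymphoblastoid line in complete culture medium, measured by luciferase luminescence. Potency is expressed as AC50 from Hill modelling.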

[12] = Cell Viability - LYMP2-020 (AID 986)
Procedure, shortened: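 Acute cytotoxicity in a human lymphoblastoid line is scored as a concentration-dependent fall in cellular ATP after 24 hr at 37 C in complete medium. The positive control is tetraoctylammonium bromide, and potency is given as Hill-fit AC50.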

[13] = Cell Viability - LYMP2-022 (AID 987); also: nearly all actives have a fitted effect of over 55% in size
Procedure, shortened: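 Acute toxicity in a human lymphoblastoid line is scored as decreased intracellular ATP after 24 hr compound treatment at 37 C. ATP is measured by CellTiter-Glo luminescence; curves are fitted with the Hill equation to give AC50.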

[14] = Cell Viability - LYMP2-024 (AID 988); also: nearly all actives have a fitted effect of over 60% in size
Procedure, shortened: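 Acute toxicity is measured as concentration-dependent loss of intracellular ATP in a human lymphoblastoid line treated 24 hours at 37 C. Luciferase luminescence quantifies ATP; AC50 values come from standard Hill-equation modelling.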

[15] = Cell Viability - LYMP2-026 (AID 989);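 also: cells exposed to compound for 24 h at 37 °C; nearly all actives have a fitted effect of over 50% in size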
Procedure, shortened: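 Concentration-dependent loss of intracellular ATP in human lymphoblastoid cells after 24 hr at 37 C, quantified by luciferase luminescence. AC50 derived from standard Hill equation.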

[16] = Cell Viability - LYMP1-002 - Assay at 24 hr (AID 993)
Procedure, shortened: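 qHTS, LYMP1-002 lymphoblastoid, 24 h cpd, 37 C, CellTiter-Glo ATP luminescence; AC50 via Hill eq.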

[17] = Cell Viability - LYMP1-002 - Assay at 40 hr (AID 994); also: nearly all actives have a fitted effect of over 60% in size
Procedure, shortened: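 Viability in the human lymphoblastoid line was measured as intracellular ATP via CellTiter-Glo after 40 hr compound exposure. Tetraoctylammonium bromide served as positive control.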

[18] = target: Alpha-galactosidase A (Homo sapiens) (UniProt P06280); assay: Counterscreen for Glucocerebrosidase Inhibitors: qHTS Assay for Human alpha-Galactosidase at pH 4.5 (AID 992)
Sequence of Alpha-galactosidase A (Homo sapiens) (P06280 whole entry, looked up): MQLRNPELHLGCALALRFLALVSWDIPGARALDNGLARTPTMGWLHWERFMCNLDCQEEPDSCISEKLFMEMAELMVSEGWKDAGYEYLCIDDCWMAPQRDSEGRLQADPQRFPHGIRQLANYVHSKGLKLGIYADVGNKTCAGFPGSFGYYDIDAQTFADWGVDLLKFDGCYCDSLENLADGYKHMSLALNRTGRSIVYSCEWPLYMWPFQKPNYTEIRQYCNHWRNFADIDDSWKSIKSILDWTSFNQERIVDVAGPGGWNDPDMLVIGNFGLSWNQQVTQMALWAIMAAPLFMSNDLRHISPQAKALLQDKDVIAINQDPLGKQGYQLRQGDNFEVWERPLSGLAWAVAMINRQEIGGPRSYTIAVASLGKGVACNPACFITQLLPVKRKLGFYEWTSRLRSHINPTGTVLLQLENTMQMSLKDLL
Procedure, shortened: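 Human enzyme (2 nM) with 80 uM 4-methylumbelliferyl alpha-D-galactopyranoside in 50 mM citric acid, 0.005% Tween-20, pH 4.5, 20 min at room temperature. Compounds 0.7 nM–77 uM; fluorescence Ex 365/Em 440 after pH 10 stop; AC50 from Hill fits.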

[19] = target: alpha-glucosidase (Oryza sativa, rice) (UniProt Q653V4); assay: Counterscreen for Glucocerebrosidase Inhibitors: qHTS Assay for Rice alpha-Glucosidase at pH 5.0 (AID 997)
Procedure, shortened: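 Rice alpha-glucosidase (4 nM final) with 400 uM 4-methylumbelliferyl-alpha-D-glucopyranoside in citrate buffer pH 5.0, 20 min at room temperature, stopped at pH 10; fluorescence 365/440 nm, compounds 0.7 nM–77 uM, AC50 from Hill fits.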

Measured: Potency

O=[N+]([O-])c1c(Cl)c(Cl)cc(Cl)c1Cl
inactive: [1] | [2] | [3] | [4] | [5] | [6] | [7] | [8] | [9] | [10] | [11] | [12] | [13] | [14] | [15] | [16] | [17]

O=C(O)COc1ccccc1
inactive: [1] | [2] | [3] | [4] | [5] | [6] | [7] | [8] | [9] | [10] | [11] | [12] | [13] | [14] | [15] | [16] | [17]

Nc1ccc([N+](=O)[O-])cc1
inactive: [1] | [2] | [3] | [4] | [5] | [6] | [7] | [8] | [9] | [10] | [11] | [12] | [13] | [14] | [15] | [16] | [17]

O=C(O)Cc1cnc[nH]1
inactive: [18] | [19]

c1cc2ccc3cccc4ccc(c1)c2c34
inactive: [1] | [2] | [3] | [4] | [5] | [6] | [7] | [8] | [9] | [10] | [11] | [12] | [13] | [14] | [15] | [16] | [17]

C1CCC(NC2CCCCC2)CC1
inactive: [1] | [2] | [3] | [4] | [5] | [6] | [7] | [8] | [9] | [10] | [11] | [12] | [13] | [14] | [15] | [16] | [17]

CCCCCCCCc1ccc(O)cc1
inactive: [1] | [2] | [3] | [4] | [5] | [6] | [7] | [8] | [9] | [10] | [11] | [12] | [13] | [14] | [15] | [16] | [17]

C[C@]12N[C@H](Cc3ccccc31)c1ccccc12
inactive: [18] | [19]

CC(C)(O)C(=O)Nc1ccc([N+](=O)[O-])c(C(F)(F)F)c1
inactive: [1] | [2] | [3] | [4] | [5] | [6] | [7] | [8] | [9] | [10] | [11] | [12] | [14] | [15] | [16] | [17]
